In PubChem BioAssay (Tox21):
Records with an inconclusive call do not appear. Calls of active or inactive are those of the source. Calls come from the whole dose curve.
% is set by controls: 0 for no effect and ±100 for the full control effect.

These molecules were tested against Peroxisome proliferator-activated receptor delta (Homo sapiens) (UniProt Q03181) (assay: qHTS assay to identify small molecule agonists of the peroxisome proliferator-activated receptor delta (PPARd) signaling pathway (AID 743212)). Settings: HEK293H PPARd-UAS-bla, beta-lactamase FRET ratio, 17 h; series mostly up to 62.6 µM; activation: at the top concentration.
Chain of Peroxisome proliferator-activated receptor delta (Homo sapiens) (Q03181 whole entry, looked up): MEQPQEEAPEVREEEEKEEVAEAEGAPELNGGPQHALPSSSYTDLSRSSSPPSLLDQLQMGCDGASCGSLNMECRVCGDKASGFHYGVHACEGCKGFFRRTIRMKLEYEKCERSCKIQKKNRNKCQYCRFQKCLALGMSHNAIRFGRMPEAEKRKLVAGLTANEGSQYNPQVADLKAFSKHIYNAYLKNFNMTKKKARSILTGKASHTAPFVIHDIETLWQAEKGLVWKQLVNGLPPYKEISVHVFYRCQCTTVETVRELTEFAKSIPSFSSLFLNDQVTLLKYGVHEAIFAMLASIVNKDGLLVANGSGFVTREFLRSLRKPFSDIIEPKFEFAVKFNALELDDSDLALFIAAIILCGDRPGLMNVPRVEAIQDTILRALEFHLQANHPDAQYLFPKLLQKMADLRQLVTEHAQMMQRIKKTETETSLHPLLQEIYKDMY
Description: U.S. Tox21 Program National Center for Advancing Translational Sciences [NCATS] NIH Chemical Genomics Center [NCGC] U.S. Environmental Protection Agency [EPA] National Institutes of Environmental Health Sciences [NIEHS] National Toxicology Program [NTP] U.S. Food and Drug Administration [FDA] Tox21 Assay Overview: The peroxisome proliferator-activated receptors (PPARs) are lipid-activated transcription factors of the nuclear receptor superfamily with three distinct subtypes namely PPAR alpha, PPAR delta (PPARd) and PPAR gamma. All these subtypes heterodimerizes with Retinoid X receptor (RXR) and have different physiological functions. […] To identify the compounds that activate PPAR-delta signaling, GeneBLAzer PPAR delta UAS-bla HEK293H cell line (Invitrogen, Carlsbad, CA, USA) containing a beta-lactamase reporter gene under the control of an Upstream Activator Sequence (UAS) was used to screen the Tox21 compound library.
Tox21 Assay Protocol Summary: PPARd-bla cells were dispensed at 3000 cells/6uL/well in 1536-well black wall/clear bottom plates using a Multidrop Combi (Thermo Fisher Scientific, Waltham, MA) dispenser. After the assay plates were incubated at 37 C and 5% CO2 for 5 h, 23 nL of compounds dissolved in DMSO, positive controls or DMSO only was transferred to the assay plate by a Pintool station (Kalypsys, San Diego, CA). The assay plates were incubated at 37C for 17 h. After 1 uL of LiveBLAzerTM B/G FRET substrate was added using a Bioraptr Flying Reagent Dispenser (FRD) workstation (Beckman Coulter, Indianapolis, IN, USA), the plates were incubated at room temperature for 2 h, and fluorescence intensity was measured by an Envision plate reader (PerkinElmer, Shelton, CT).
In the case of C=C(C)C(=O)O[C@H]1C[C@@H]2CC[C@@]1(C)C2(C)C, the outcome is reported as “inactive”.
With Cc1ccc(S(N)(=O)=O)cc1 the outcome was “inactive”.
O=C(O)c1ccccc1C(c1ccc(O)cc1)c1ccc(O)cc1 was tested, and the “activation” value was -1.52% (inactive).
In the case of CCCC(C)=O, the outcome is reported as “inactive”.
C[Si](O[Si](C)(C)C)O[Si](C)(C)C was tested, and the outcome was “inactive”.
In the case of C#C[C@]1(O)CC[C@H]2[C@@H]3CCC4=CC(=O)CC[C@@H]4[C@H]3CC[C@@]21C, the “activation” value is reported as -0.994% (inactive).
CC(C)(N)CO was tested, and the outcome was “inactive”.
For CC[C@H](C)C(=O)O[C@H]1C[C@@H](C)C=C2C=C[C@H](C)[C@H](CC[C@@H]3C[C@@H](O)CC(=O)O3)[C@H]21, the “activation” value was -10.9% (inactive).
CCCCC(CC)CO (stereo not given) was tested, and the outcome was “inactive”.
With OC[C@H]1O[C@@](CO)(O[C@H]2O[C@H](CO)[C@@H](O)[C@H](O)[C@H]2O)[C@@H](O)[C@@H]1O the outcome was “inactive”.
In the case of CC1=CCC2CC1C2(C)C (stereo not given), the outcome is reported as “inactive”.
O=C(OCCOCCOC(=O)c1ccccc1)c1ccccc1 was tested, and the outcome was “inactive”.
In the case of CCCCC(CC)COC(=O)CCCCC(=O)OCC(CC)CCCC (stereo not given), the “activation” value is reported as 1.6% (inactive).
For COc1ccc(NC(C)=O)cc1N, the outcome was “inactive”.
For CCCCCCOCCO, the outcome was “inactive”.
C[C@H]1C[C@@H]2[C@H]([C@@H](O)C[C@@]3(C)[C@H]2CC[C@]3(O)C(=O)CO)[C@@]2(C)C=CC(=O)C=C12 was tested, and the outcome was “inactive”.
For CCCCCC1=CCCC1=O, the outcome was “inactive”.
In the case of Cc1cc(C)c(C)cc1C, the outcome is reported as “inactive”.
For CCCCCCCCC/C=C/CC1CC(=O)OC1=O (stereo not given), the “activation” value was 1.18% [at 81.1 µM] (inactive).
O=C(O)c1ccc(C(=O)O)cc1 was tested, and the outcome was “inactive”.
For CC(=O)c1ccccc1, the outcome was “inactive”.
In the case of Cc1cccc(O)c1, the “activation” value is reported as 0.339% [at 81.1 µM] (inactive).
For O=c1[nH]c(=O)n([C@H]2CCCO2)cc1F, the outcome was “inactive”.
In the case of OCc1cccnc1, the outcome is reported as “inactive”.
For CN(C)CCCN, the outcome was “inactive”.
In the case of FC(F)(F)c1ccc(Cl)c(Cl)c1, the outcome is reported as “inactive”.
With O=C(CC(C(=O)OC1CCCCC1)S(=O)(=O)O)OC1CCCCC1 (stereo not given) the outcome was “inactive”.
With CCCCCCCCCC the outcome was “inactive”.
CCCCCCCCCCCCc1ccccc1 was tested, and the outcome was “inactive”.
With CCN(CC)CCCC(C)Nc1ccnc2cc(Cl)ccc12 (stereo not given) the outcome was “inactive”.
With COc1ccc(Nc2ccccc2)c(C)c1 the “activation” value was 0.522% (inactive).
For CCCCCC/C(C=O)=C\c1ccccc1, the outcome was “inactive”.
For CC1=C(C)S(=O)(=O)CCS1(=O)=O, the outcome was “inactive”.
With O=C=NCCCCCCN=C=O the outcome was “inactive”.
In the case of O=C(O)[C@H](O)[C@@H](O)[C@H](O)[C@H](O)CO, the “activation” value is reported as 1.24% (inactive).
With CCCCCCCCCCCCCCCO the outcome was “inactive”.
With Nc1cc([N+](=O)[O-])ccc1O the outcome was “inactive”.
In the case of c1ccc2c(c1)ccc1ccccc12, the outcome is reported as “inactive”.
In the case of C/C=C1/CC2C=CC1C2 (stereo not given), the outcome is reported as “inactive”.
With Nc1ccccc1[N+](=O)[O-] the outcome was “inactive”.
